Data on 93 molecules can be found in PubChem BioAssay AID1878 (Sanford-Burnham Center for Chemical Genomics, 2009).

The term inhibition denotes the change of the read-out against control, counted positive when it falls.

The whole screen tested about 1,000 compounds, of which about 200 (20%) were called active. The list is a sample of the results. Measured potencies and affinities stand elsewhere. Values without a mark were called inactive. Rule as the data show it: active = inhibition above about 55%; inactive = the rest.

For this assay, the target named is Dual specificity protein phosphatase 3 (Homo sapiens) (UniProt P51452). The experiment in a line: VHR1 phosphatase inhibitors, biochemical (AID 1878). As to conditions: recombinant VHR phosphatase, fluorogenic substrate; at 13.3 µM; active compounds read high.
Sequence of Dual specificity protein phosphatase 3 (Homo sapiens) (P51452 whole entry, looked up): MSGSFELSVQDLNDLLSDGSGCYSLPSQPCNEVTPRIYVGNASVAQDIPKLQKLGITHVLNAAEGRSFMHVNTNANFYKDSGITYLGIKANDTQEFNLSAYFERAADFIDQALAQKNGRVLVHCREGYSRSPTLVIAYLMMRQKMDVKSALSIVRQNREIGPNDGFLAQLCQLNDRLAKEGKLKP
Consider `CN(C)CCNC(=O)c1cccc(S(=O)(=O)Nc2ccc(F)cc2)c1`, for which the inhibition is -5.8%.
In the case of `CCc1cc2c(C)ccc(C)c2nc1SCC(=O)Nc1c[nH]c(=O)[nH]c1=O` it was 27.1%; in that of `CCOc1ccc(C(=O)OCC(=O)NCc2ccco2)cc1OCC`, 3.1%; in that of `O=C(O)CCC(=O)N1N=C(c2ccccc2)CC1c1ccc(Br)cc1` (stereo not drawn), -7.5%.
In the case of `Cc1cc(OCC(=O)Nc2ccc(N3CCN(C(=O)c4ccco4)CC3)cc2)cc(C)c1Cl` it was 94.6% (active); in that of `CN(C)S(=O)(=O)c1ccc(C(=O)N2CC(=O)Nc3ccc(F)cc3C2c2ccc(F)cc2)cc1` (stereo not drawn), 26.6%.
As to `O=C(CNC(=O)c1ccco1)Nc1ccc(Br)cc1`, the inhibition was 7%.
`CC(C(=O)O)N1C(=O)/C(=C/C=C/c2ccco2)SC1=S` (stereo not drawn): the inhibition is 97.9% (active).
With `COc1cc(C2Nc3ccccc3NC3=C2C(=O)CC(C)(C)C3)cc(OC)c1OC` (stereo not drawn), the inhibition is -7.9%.
For `COc1ccc(-n2nc(C(=O)NCC3CCCO3)c3ccccc3c2=O)cc1` (stereo not drawn) the value was -4%.
With `Cc1ccc(C)c(N(CC(=O)NC2CCCC2)C(=O)CNC(=O)c2cccs2)c1`, the inhibition was -6.9%.
In the case of `O=C(CN1CCCCC1)N/N=C/c1cccc(Cl)c1` it was -9.7%.
In the case of `O=C(NC1CC2CCCC(C1)N2)c1ccccc1` (stereo not drawn) it was -12.1%; in that of `Cc1ccc(NC(=O)CCS(=O)(=O)c2ccc3c(c2)NC(=O)C(C)S3)nc1` (stereo not drawn), -1.8%; in that of `CSCCC1NC(=S)N(Cc2ccccc2)C1=O` (stereo not drawn), -5.4%.
In the case of `O/N=C/c1ccc2cccc(OCc3ccccc3)c2n1` it was -5.4%.
`COc1cc(CN2CCN(CC3CC3)CC2CCO)cc(OC)c1` (stereo not drawn): the inhibition was -3.6%.
In the case of `O=C(CCNC(=O)N1CC(=O)Nc2ccccc21)Nc1cccc(Cl)c1` it was 2%; in that of `Cc1ccc(N2C(=O)CC(N3CCN(S(=O)(=O)c4ccccc4)CC3)C2=O)c(C)c1` (stereo not drawn), -2.4%.
For `COc1ccc(OC)c(NC(=O)CCN2CCN(c3ccccc3OC)CC2)c1` the value was 6.9%.
In the case of `Cc1ccc(S(=O)(=O)/C(C#N)=C/c2c(N3CCOCC3)nc3c(C)cccn3c2=O)cc1` it was 3%; in that of `Cc1c(C)c2ccc(O[C@@H]3O[C@H](CO)[C@H](O)[C@H](O)[C@H]3O)c(C)c2oc1=O`, -3.5%; in that of `O=C(O)CSc1cc(NS(=O)(=O)c2cccc([N+](=O)[O-])c2)c2ccccc2c1O`, 1.4%.
As for `Clc1nccnc1N/N=C/c1ccc(Br)cc1`, the inhibition is 1.6%.
In the case of `NC(=O)C(c1ccccc1)c1ccc(C(=O)c2ccccc2)cc1` (stereo not drawn) it was -3.2%.
In the case of `FC(F)(F)c1cccc(NC(=S)N2CCCC2)c1` it was 12%; in that of `Cn1c(/C=C/c2ccc(Cl)cc2Cl)c([N+](=O)[O-])c(=O)n(C)c1=O`, 20.2%.
In the case of `CCC(Sc1nnc(-c2ccco2)n1C)C(=O)Nc1nnc(C)s1` (stereo not drawn) it was -1.6%; in that of `O=C(O)C(Cc1ccccc1)N1C(=O)/C(=C/C=C/c2ccco2)SC1=S` (stereo not drawn), 71.7% (active).
`Cn1c(=O)c2c(ncn2CCOc2ccc(F)cc2)n(C)c1=O`: the inhibition was -6.4%.
For `O=C(Cn1c2ccccc2c(=O)c2ccccc21)N/N=C/c1cc([N+](=O)[O-])ccc1N1CCCCCC1` the value was 99.4% (active); for `COc1ccccc1N1CCN(C2CCCN(C(=O)CCc3cnccn3)C2)CC1` (stereo not drawn), -1.8%; for `COCCCNC(=O)c1ccc(CS(=O)(=O)c2ccccc2OC)o1`, -5.7%.
In the case of `O=C1CCCN1CCCNC(=S)Nc1ccc(F)c(Cl)c1` it was 58.6% (active); in that of `COc1ccc(NC(C)=O)cc1NC(=O)CSc1nnc(C2CCCCC2)n1N`, 0.2%; in that of `Cc1[nH]c(=O)[nH]c(=O)c1S(=O)(=O)Nc1ccc(Br)cc1F`, 4.3%.
For `Cc1ccc2c(c1)N(CC(=O)NCCCN1CCCCC1C)C(=O)c1cccnc1O2` (stereo not drawn) the value was -7.1%; for `COc1ccc(CCNC(=O)CCNC(=O)N2CC(=O)Nc3ccccc32)cc1OC`, -7.1%.
Consider `CC#CC#Cc1cccc(=O)o1`, for which the inhibition was 42.9%.
For `COCCN(C(=O)c1ccc(OC2CCN(S(=O)(=O)N(C)C)CC2)cc1)C(C)C` the value was -6.4%.
In the case of `O=C(O)c1ccc(/C=N/NC(=O)c2cc3c(ccc4ccccc43)o2)cc1` it was 98.7% (active); in that of `Cn1c(=O)oc2cc(S(=O)(=O)NCCC(=O)NCc3ccccc3Cl)ccc21`, 14.6%.
For `CC1Cc2cc(-c3csc(N)n3)ccc2O1` (stereo not drawn) the value was 7.6%; for `COc1ccc(Cc2nnc(NC(=O)c3ccco3)s2)cc1`, -10%.
For `c1cncc(-c2nc(-c3ccc4c(c3)OCCO4)cs2)c1`, the inhibition was -10.9%.
In the case of `Cc1cc(OCc2cc(C(=O)N(C)CCCN3CCOCC3)no2)cc(C)c1Cl` it was -10.5%.
In the case of `CCC(C(=O)NCCCN1CCN(C)CC1)n1nc(C)n2c(cc3occc32)c1=O` (stereo not drawn) it was -10.7%; in that of `O=C(Nc1ccccc1C(=O)O)c1ccc2c(c1)C(=O)N(c1cccc([N+](=O)[O-])c1)C2=O`, 2.4%.
In the case of `O=C(Nc1ccc(C(=O)N2CCN(c3ccc(F)cc3)CC2)cc1)C1=CSCCO1` it was 4.8%; in that of `COc1ccc(C(=O)N(C)CCCC2CCCC2)cc1OC1CCN(C(C)C)CC1`, -11.7%; in that of `CC1=C(C(=O)OC(C)C)C(c2ccc(Cl)cc2)n2c(s/c(=C\c3ccc(OCC(=O)O)cc3)c2=O)=N1` (stereo not drawn), 97.4% (active).
`CC1CCN(S(=O)(=O)c2ccc3c(c2)N(CC(=O)NCCCN2C(C)CCCC2C)C(=O)CO3)CC1` (stereo not drawn): the inhibition was -11.5%.
In the case of `NC(=O)c1cc2ccccc2o/c1=N\NC(=O)c1ccccc1O` it was 98.4% (active); in that of `Cn1nc([N+](=O)[O-])c2c(-c3nc4ccccc4s3)c(N)n(C3CCCCC3)c2c1=O`, 97.9% (active).
With `CCn1c(=O)n(CC)c2cc(N3CCCC3)c(NC(=O)c3cccc(OC)c3)cc21`, the inhibition was 0.2%.
In the case of `Cc1cccc(NC(=O)CN2C(=O)S/C(=C\c3cccn3-c3cccc(C(=O)O)c3)C2=O)c1` it was 75.6% (active); in that of `CCOC(=O)c1ccc(NCCc2ccc(OC)c(OC)c2)c(N)c1`, 33%; in that of `Cc1ccc2nc(SCC(=O)NCc3ccc(F)cc3)[nH]c2c1`, 19.1%.
In the case of `CCOC(=O)c1ccc(NC(=O)CCS(=O)(=O)Cc2ccccc2)cc1` it was 11.4%; in that of `CC(=O)COC(=O)C1=NN(c2ccccc2)C(=O)CC1`, 8.8%.
In the case of `CCn1cc(C(=O)N2CCCC(N3CCN(c4cccc(C(F)(F)F)c4)CC3)C2)cn1` (stereo not drawn) it was -9%.
Regarding `CC1CC(C)CN(CCCNC(=O)CCC(=O)N2CC(C)Oc3ccccc32)C1` (stereo not drawn), the inhibition was -2.6%.
Turning to `COc1cc2c(cc1OC)-c1cc(Nc3cccc(F)c3)nc(=O)n1CC2`, the inhibition is 14.3%.
For `Cn1c2ccccc2c(=O)c2c(=O)n(C3CCCCCC3)c(C3CCCCC3)nc21` the value was 95.7% (active); for `COc1cc(/C=N/Nc2ccc([N+](=O)[O-])cn2)cc(OC)c1O`, -5.7%; for `CCCC(=O)Nc1c(-c2ccc(C)cc2)c(=O)c2ccccc2n1C`, 2.1%.
`O=C(CSc1nc(-c2ccccc2)nc2c1Cc1ccccc1O2)Nc1ccc(C(=O)O)cc1`: the inhibition is 98.8% (active).
In the case of `O=C(NCc1ccc(Cl)cc1)Nc1ccc(F)cc1` it was 0.7%; in that of `O=C(C1CCN(S(=O)(=O)c2cccs2)CC1)N1CCc2ccccc2C1`, -7.4%.
With `COc1ccc(NC(=O)CSc2ccc3nnc(CCNC(=O)c4ccccc4)n3n2)cc1`, the inhibition is -4.5%.
Consider `CC1CCN(CCNC(=O)C2CCCN(c3ncnc4c3nc3n4CCCCC3)C2)CC1` (stereo not drawn), for which the inhibition is 7.1%.
For the molecule `O=C1CSC(c2cccc([N+](=O)[O-])c2)N1Cc1ccccc1` (stereo not drawn), the inhibition is 3.2%.
For `NC(=S)N=Nc1ccc(NN=C(N)N)cc1` the value was 40.2%.
In the case of `CCOCCn1c2ccccc2c2nc3ccccc3nc21` it was -4.2%; in that of `Nc1ccc2nc3c(=O)[nH]c(=S)[nH]c3nc2c1`, 61.5% (active); in that of `CC(=O)OC1CC2(C)/C(=N\O)CCC2C2CCc3cc(O)ccc3C12` (stereo not drawn), -5.1%.
In the case of `Nn1c(SCC(=O)Nc2ccccc2F)nnc1C1CCCCC1` it was 18.2%; in that of `O=C(CCCN1C(=O)C(c2ccccc2)Oc2cccnc21)Nc1ccccc1Cl` (stereo not drawn), 4.6%; in that of `O=C(COc1ccc2c(-c3ccccc3)cc(=O)oc2c1)Nc1ccc(CCO)cc1`, 84.8% (active).
As to `CC1(C(=O)O)CCC(C(=O)NC2CCCCCC2)C1(C)C` (stereo not drawn), the inhibition was -1.3%.
On to `CN(C)c1ccc(C(=S)N2CCN(Cc3ccccc3)CC2)cc1`, for which the inhibition is 56.8% (active).
In the case of `CC(C)(C)CN1CCN(Cc2c[nH]c3ccccc23)CC1CCO` (stereo not drawn) it was -9.5%.
Consider `CCOc1ccc(C(=O)N2CCC3(CC2)NCCc2[nH]cnc23)cc1OCC`, for which the inhibition was -1.8%.
In the case of `COc1cccc(NC(=O)CN(C)S(=O)(=O)c2ccc3[nH]c(=O)oc3c2)c1` it was 9%.
In the case of `NC(=O)c1ccc(NC(=O)CS(=O)(=O)c2cn(CC(=O)N3CCCCC3)c3ccccc23)cc1` it was -15.1%.
In the case of `O=C(COCc1cc(-c2ccc3c(c2)OCO3)on1)Nc1cccnc1Cl`, the inhibition is 2.9%.
Consider `COCCCNC(=O)Cn1cc(/C=C(\C#N)C(=O)NC2CC2)c2ccccc21`, for which the inhibition is -8.8%.
In the case of `CCN(CC)CCCNC(=O)c1oc2ccc3c(c2c1C)C(O)CC(C)(C)O3` (stereo not drawn) it was -1.6%.
For `CC(=O)c1ccc(OCC(=O)N2CCCC(Nc3ccc(C)c(C)c3)C2)cc1` (stereo not drawn) the value was 3.2%; for `C=CCNC(=O)c1ccc(CN2CCC(Cc3ccccc3)CC2)cc1`, -11.1%.
In the case of `Cc1nn(C)c(C)c1CCC(=O)N1CCCC(N2CCN(c3ccc(F)cc3)CC2)C1` (stereo not drawn) it was -3.3%; in that of `CC1CCCN(CCCNC(=O)C2CCN(S(=O)(=O)N3CCC4(CC3)OCCO4)CC2)C1` (stereo not drawn), 2.1%; in that of `COc1ccc(N2CCN(c3ncnc4scc(-c5ccccc5)c34)CC2)cc1`, 16.6%.
